JMJD2A Tudor inh: blocks the human JMJD2A Tudor domain | AID 504339 | Potency, µM (highest dose often 114 µM), inactives show at the highest dose activity change, negative = inhibition, actives largely listed as inhibitors | 4.4% of 390,000 active | AlphaScreen JMJD2A-Tudor / H3K4me3 peptide binding; further: potency means the concentration at half of the fitted maximal effect; on the % scale 0 is the no-effect control and ±100 the full control effect; nearly all actives have a fitted effect of over 50% in size
HP1b binding inh: inhibitors of HP1-beta chromodomain binding to methylated histone tails; P83916; AlphaScreen HP1-beta / biotin-H3K9me3 peptide binding; Potency, µM (top dose mostly 114 µM), for inactives: top-dose activity change, negative = inhibition, most hits filed as inhibitors; 0.56% of 390,000 active; AID 540317; further: potency means the concentration at half of the fitted maximal effect; nearly all actives have a fitted effect of over 70% in size
Target sequence (P83916 whole entry, looked up): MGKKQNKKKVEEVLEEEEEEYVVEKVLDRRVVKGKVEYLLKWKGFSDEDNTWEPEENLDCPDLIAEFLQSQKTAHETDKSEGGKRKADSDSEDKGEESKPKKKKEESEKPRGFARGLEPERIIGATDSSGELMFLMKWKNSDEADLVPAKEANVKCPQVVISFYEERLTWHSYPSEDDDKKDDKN
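Compound inhibition of the preformed complex between 50 nM HP1-beta and 50 nM biotinylated H3K9me3 peptide was read by AlphaScreen. Buffer was PBS pH 7.4 with 0.01% Tween-20. Incubations ran 30 min at room temperature, with 10 ug/mL donor/acceptor beads.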
CtBP-E1A blk: CtBP/E1A binding inhibition; activity change, % (no concentration beside the values); AlphaScreen GST-E1A/His-CtBP binding, 1536-well; hits give low values; 0.49% of 340,000 active; AID 651724; in the data active means activity change below about -65%; inconclusive means mostly about -30% to -63%; further: on the % scale 0 is the no-effect control and ±100 the full control effect
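AlphaScreen with 125 nM GST-E1A and 125 nM His-CtBP (5X stocks) in Tris pH 8.0, 300 mM NaCl, BSA, Tween 20, TCEP. Compounds preincubated 2 h at 37 deg C, then glutathione donor/nickel acceptor beads added for 1 h at 37 deg C in dark.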
Six1-Eya2 inh: Six1/Eya2 interaction inhibition | Q15475+O00167 | AlphaScreen GST-Six1/His-Eya2 binding, biochemical; hits give low values | activity change, % (concentration not given with the values) | 0.56% of 360,000 active; in the data active means activity change below about -65%; inconclusive means mostly about -30% to -63%; further: on the % scale 0 is the no-effect control and ±100 the full control effect
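Compounds are tested against tagged Six1 and Eya2 proteins bridged by glutathione donor and nickel acceptor beads; after a one-hour incubation at 37 °C without light, AlphaScreen emission is recorded.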
BAZ2B inh: inhibitors of human BAZ2B bromodomain | 4.4% of 360,000 active | Potency, µM (titrated, usually from 114 µM), for the others: at the top dose activity change, negative = inhibition, actives largely listed as inhibitors | Q9UIF8 | AlphaScreen BAZ2B-H3K14Ac peptide displacement | AID 504333; further: potency means the concentration at half of the fitted maximal effect; on the % scale 0 is the no-effect control and ±100 the full control effect; nearly all actives have a fitted effect of over 60% in size
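Multi-concentration screen (max 110 uM) measuring displacement of acetylated histone H3 peptide from BAZ2B by AlphaScreen, using 50 nM protein, 50 nM peptide and 10 ug/mL streptavidin donor plus Ni-chelate acceptor beads.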
G9a inh: inhibitors of human histone lysine methyltransferase G9a; G9a H3K9 monomethylation, AlphaScreen, 2 h; Q96KQ7; AID 504332; 8.8% of 350,000 active; Potency, µM (series often up to 102 µM), without a hit: at the top dose activity, negative = inhibition, most hits filed as inhibitors; further: potency means the concentration at half of the fitted maximal effect; on the % scale 0 is the no-effect control and ±100 the full control effect; nearly all actives have a fitted effect of over 75% in size
Target sequence (Q96KQ7 913-1193 limits assumed): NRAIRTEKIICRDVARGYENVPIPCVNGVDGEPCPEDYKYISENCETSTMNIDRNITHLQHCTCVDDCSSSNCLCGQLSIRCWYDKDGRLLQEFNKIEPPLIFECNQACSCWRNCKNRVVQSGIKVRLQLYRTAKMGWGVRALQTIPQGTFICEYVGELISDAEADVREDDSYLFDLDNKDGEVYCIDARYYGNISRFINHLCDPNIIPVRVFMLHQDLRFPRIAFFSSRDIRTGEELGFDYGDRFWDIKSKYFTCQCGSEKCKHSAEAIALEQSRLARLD
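AlphaScreen read-out: biotin-H3K9 peptide (500 nM) methylation by 20 nM enzyme with 20 uM SAM, 2 h at room temperature after 15 min compound preincubation; anti-monomethyl H3K9 antibody plus donor/acceptor beads, 10 min dark.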
* hit, by the source's call; u = inconclusive; x = not tested or not shown; [ ] = remark or other dose. The list is not random: actives were taken first. Their share in the collection is about 10%. Unless noted, the call rests on the fitted dose curve; in most records, active means well fitted inhibition curve with a large enough effect; inconclusive means small, poorly fitted or top-dose-only effect; inactive means no such curve, though single readings can be large or run the other way.

SMILES | JMJD2A Tudor inh | HP1b binding inh | CtBP-E1A blk | Six1-Eya2 inh | BAZ2B inh | G9a inh
COc1ccc(C(=O)OC(C)C(=O)NC2CCCCC2C)cc1S(=O)(=O)N1CCOCC1 (stereo not drawn) | 0.0% | 28.6% | 11.3 | -0.2 | -6.9% | 79.4µM*
O=C(COc1cccc2c1CCN(Cc1ccc(Br)cc1)C2=O)N1CCOCC1 | -11.0% | 29.6% | 0.4 | -1.0 | -17.2% | 1.6%
COc1ccccc1OC(C)C(=O)Nc1cccc(-c2nc3ccccc3o2)c1 (stereo not drawn) | -5.0% | 15.2% | x | x | -9.9% | -1.1%[59 µM]
CC(C)[C@H](NC(=O)NCc1ccc(Cl)cc1)C(=O)O | -0.6% | 33.0% | 13.4 | 3.7 | 12.4% | 14.9%[12.7 µM]
CCOC(=O)C1(C)/C(=N/Nc2ccc(S(N)(=O)=O)cc2)C(=O)C(=O)N1c1ccccc1 (stereo not drawn) | -35.4% | -18.4% | -4.5 | 2.5 | -26.2% | 35.5µM*
COCCNC(=S)Nc1cccc2cnccc12 | -5.5% | 30.6% | 9.3 | 6.8 | -6.3% | 50.1µM*
CCOc1ccc(NS(=O)(=O)c2ccc(NC(=O)N3CCCC3)cc2)cc1 | -0.3% | 15.6%[57 µM] | x | x | 3.7% | 8.6%[59 µM]
COC(=O)c1cc2sc(C)cc2n1CC(=O)Nc1ccc(C)c(C)c1 | -7.6% | 23.1% | x | x | -1.8% | 1.0%[59 µM]
Cc1cc(NC(=NC2CC2)c2ccccc2)n(-c2ccccc2)n1 | -6.2% | -12.6% | 0.0 | -7.9 | 5.3% | u
O=[N+]([O-])c1ccc(Cl)c(/C=N/n2c(COc3ccccc3)n[nH]c2=S)c1 | 50.1µM* | u | 23.9 | 9.4 | -8.8% | 8.91µM*
CN1CCN(C(c2ccc(Cl)cc2)c2cc(Cl)c3cccnc3c2O)CC1 (stereo not drawn) | 39.8µM* | u | -80.4* | u | 31.6µM* | 2.51µM*
CCOc1cc2c(cc1/C=C/c1noc(C)c1[N+](=O)[O-])OC(C)C2 (stereo not drawn) | 1.5% | 31.4% | 6.2 | 1.6 | 1.0% | 44.7µM*
C#CCOCCOCCOCCNc1nc(N2CCN(C(=O)Cn3cc(CCCN=C(N)N)nn3)CC2)nc(N2CCN(C(=O)[C@H](CCCCN)n3cc(CCCC)nn3)CC2)n1 | -35.4% | 36.0% | 1.6 | 3.2 | 79.4µM* | -2.2%[2.33 µM]
CCN1CCN(C(=S)c2ccc(O)cc2)CC1 | -9.4% | -9.5% | x | 1.5 | -28.2% | 6.31µM*
COc1cc(/C=N/N2CCN(Cc3ccc(Cl)cc3)CC2)ccc1OC(C)=O | 44.7µM* | u | x | -7.6 | 56.2µM* | x
COc1ccc(OC)c2sc(N(CCN(C)C)C(=O)/C=C/c3cccs3)nc12 | u | 7.5%[57 µM] | -6.0 | -16.8 | -24.9% | x
N#Cc1c(N)c(C#N)c(-c2ccc(O)cc2)c2c1CCCC2 | -8.6% | 38.4% | -3.3 | -4.9 | -1.2% | 0.3%
COc1ccc(-n2nnnc2SCC(=O)N2CCOCC2)cc1 | -12.1% | 5.2% | -4.0 | 0.4 | -4.5% | -0.8%[59 µM]
CCOc1cc(C2Nc3cccc4cccc(c34)N2)ccc1O | -33.1% | -34.5% | -1.7 | -20.4 | u | 10µM*
Cc1ccc(/C=N/n2c(-c3cccc(Cl)c3)n[nH]c2=S)o1 | u | 7.4% | -10.7 | -7.3 | -11.0% | 1µM*
COc1cccc(-n2ccnc2SCC(=O)Nc2cc(C)on2)c1 | -27.1% | 0.8% | 5.0 | 5.4 | -29.1% | -28.4%
Cc1ccc(C(C#N)c2ccc3c(C(F)(F)F)cc(C(F)(F)F)nc3n2)cc1 (stereo not drawn) | 5.62µM* | 14.1µM* | u | u | 8.91µM* | 11.2µM*
CCCCC(=O)Nc1cc(Cl)ccc1C(=O)O | 5.1% | 45.5% | 4.2 | 4.8 | u | 25.1µM*
CCCC/C(O)=C1\C(=O)CCCC1=NCCc1c(C)[nH]c2ccc(OC)cc12 | u | -24.3% | -17.5 | -14.6 | u | 70.8µM*
COc1ccccc1OCC(=O)N/N=C1/C=C(C)CC1 | 3.0%[57.1 µM] | 44.4% | 7.7 | -2.1 | -35.8% | -19.7%
SMILES | JMJD2A Tudor inh | HP1b binding inh | CtBP-E1A blk | Six1-Eya2 inh | BAZ2B inh | G9a inh
O=C1/C(=C/c2ccccn2)SC(=S)N1Nc1ncc(C(F)(F)F)cc1Cl | 50.1µM* | u | -15.3 | -7.3 | x | x
O=C(C(=O)N1CCN(c2ccccc2Cl)CC1)c1c[nH]c2ccccc12 | u | 7.2%[57 µM] | x | -5.1 | 50.1µM* | -5.5%
Cc1cc(=O)oc2c(CN3CC(C)OC(C)C3)c(O)c(Cl)cc12 (stereo not drawn) | 79.4µM* | u | -0.5 | 0.7 | u | u
COc1ccc(C2CC(=O)Oc3ccc(O)cc32)cc1 (stereo not drawn) | x | x | x | x | x | 35.5µM*
CCOC(=O)[C@@H](NC(=O)CC[C@H]1O[C@@H](n2cc(C)c(=O)[nH]c2=O)C[C@@H]1O)C(C)C | x | x | -1.4 | 0.0 | x | x
CCc1nn2c(=O)cc(COC(=O)C3CCCCC3)nc2s1 | -4.7% | 10.2% | x | x | -4.6% | 10.1%[59 µM]
CCOC(=O)N1CCN(C(=O)/C(=C/c2ccc(Cl)cc2)NC(=O)c2ccccc2)CC1 | -7.1% | 19.9% | 0.0 | 5.4 | -14.1% | -0.3%
CC(C)CCNC(=O)Cn1nc(N2CCN(c3ccccc3)CC2)ccc1=O | -9.1% | 37.0% | x | x | -3.3% | 7.6%[59 µM]
Cc1cccc(/C=N/n2c(COc3ccccc3)n[nH]c2=S)c1 | u | 4.4% | x | -7.2 | u | 3.16µM*
CCN(CC)c1ccc(C=NCCNS(=O)(=O)c2ccc(C)cc2)cc1 | 9.9% | 12.9% | 0.4 | 18.6 | 20.3% | u
O=C(CC1C(=O)NCCN1Cc1ccccc1)NCCN1CCCCC1=O (stereo not drawn) | -10.5% | 12.9%[57 µM] | x | -3.7 | 2.0% | x
O=C(NCc1ccccn1)Nc1cccc(NC(=O)NCc2ccccn2)c1 | -4.7%[57.1 µM] | 38.1% | -24.0 | -12.6 | -36.2% | 7.5%[59 µM]
Cc1nc(-c2ccc(Cl)cc2)sc1CCNC(=O)c1ccc(C(F)(F)F)cc1 | -6.1% | 9.5%[57 µM] | x | x | -2.2% | 9.8%[59 µM]
CC1(C)CC(=O)C2=C(C1)NC(Nc1nc3ccccc3o1)=NC2c1cccc(F)c1 (stereo not drawn) | -6.2%[57.1 µM] | 27.3%[57 µM] | x | x | x | x
Cc1cccc(Nc2nnc(-n3nc(C)cc3C)c3ccccc23)c1 | -6.5% | 68.5% | x | x | 39.4% | 43.7%[59 µM]
CNC[C@H]1OCc2ccccc2-c2ccccc2C(=O)N([C@H](C)CO)C[C@H]1C | x | x | -18.8 | 12.0 | x | x
COc1ccc(S(=O)(=O)NCC(c2cccnc2)N2CCN(c3ccc(F)cc3)CC2)cc1C (stereo not drawn) | u | -16.0% | -11.7 | -12.6 | u | u
